This passage reports inhibition results from ChEMBL document CHEMBL1961873, “Compounds: GSK PKIS; Assays: Nanosyn kinase panel” (2012).

The target in assay [1] is Serine/threonine-protein kinase MRCK alpha (Homo sapiens) (UniProt Q5VT25). Conditions: at 0.1 µM.
The target is the same in assay [2]. Conditions: at 1 µM.
The target of assay [3] is Serine/threonine-protein kinase MRCK beta (Homo sapiens) (UniProt Q9Y5S2). To be noted: at 0.1 µM.
For assay [4] the target is unchanged. To be noted: at 1 µM.
In assay [5] the target is Ribosomal protein S6 kinase alpha-5 (Homo sapiens) (UniProt O75582). Conditions: at 0.1 µM.
Chain of Ribosomal protein S6 kinase alpha-5 (Homo sapiens) (O75582 whole entry, looked up): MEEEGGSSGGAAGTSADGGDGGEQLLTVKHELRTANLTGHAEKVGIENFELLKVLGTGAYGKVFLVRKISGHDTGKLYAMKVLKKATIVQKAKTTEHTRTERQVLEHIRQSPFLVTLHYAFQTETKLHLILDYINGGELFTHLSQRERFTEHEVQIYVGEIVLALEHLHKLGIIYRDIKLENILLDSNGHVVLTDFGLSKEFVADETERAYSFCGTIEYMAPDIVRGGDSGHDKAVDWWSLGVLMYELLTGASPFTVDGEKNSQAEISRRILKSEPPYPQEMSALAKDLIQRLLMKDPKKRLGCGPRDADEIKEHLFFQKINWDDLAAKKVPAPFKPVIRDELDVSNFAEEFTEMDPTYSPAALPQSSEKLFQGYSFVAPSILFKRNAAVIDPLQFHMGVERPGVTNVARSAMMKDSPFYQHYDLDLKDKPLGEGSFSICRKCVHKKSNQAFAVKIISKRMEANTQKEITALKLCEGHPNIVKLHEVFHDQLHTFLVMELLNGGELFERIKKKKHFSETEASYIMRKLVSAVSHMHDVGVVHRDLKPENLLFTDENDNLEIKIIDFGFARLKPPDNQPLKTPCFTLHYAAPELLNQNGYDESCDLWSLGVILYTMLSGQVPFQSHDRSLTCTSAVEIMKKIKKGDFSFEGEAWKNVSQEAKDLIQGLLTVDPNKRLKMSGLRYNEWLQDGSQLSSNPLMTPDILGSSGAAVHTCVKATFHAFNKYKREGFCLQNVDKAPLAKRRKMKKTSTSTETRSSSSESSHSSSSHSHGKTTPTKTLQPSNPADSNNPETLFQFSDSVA
Assay [6] has the same target. To be noted: at 1 µM.
In assay [7] the target is Ribosomal protein S6 kinase alpha-4 (Homo sapiens) (UniProt O75676). To be noted: at 0.1 µM.
The target is the same in assay [8]. To be noted: at 1 µM.
The target in assay [9] is Ribosomal protein S6 kinase beta-1 (Homo sapiens) (UniProt P23443). To be noted: at 0.1 µM.
Chain of Ribosomal protein S6 kinase beta-1 (Homo sapiens) (P23443 whole entry, looked up): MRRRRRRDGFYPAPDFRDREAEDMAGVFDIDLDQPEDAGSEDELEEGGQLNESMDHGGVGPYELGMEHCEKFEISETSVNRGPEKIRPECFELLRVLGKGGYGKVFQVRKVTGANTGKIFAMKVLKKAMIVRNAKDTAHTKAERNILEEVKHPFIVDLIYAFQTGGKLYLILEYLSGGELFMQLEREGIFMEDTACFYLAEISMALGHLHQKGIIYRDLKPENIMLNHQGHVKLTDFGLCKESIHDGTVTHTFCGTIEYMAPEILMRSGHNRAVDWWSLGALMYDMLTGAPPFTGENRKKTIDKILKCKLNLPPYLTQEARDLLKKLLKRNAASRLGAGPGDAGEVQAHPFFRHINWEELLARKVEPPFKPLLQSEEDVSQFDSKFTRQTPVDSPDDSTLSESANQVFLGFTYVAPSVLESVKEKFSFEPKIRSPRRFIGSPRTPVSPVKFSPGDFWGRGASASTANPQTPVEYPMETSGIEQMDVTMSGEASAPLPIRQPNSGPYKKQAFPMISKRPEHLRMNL
For assay [10] the target is unchanged. To be noted: at 1 µM.
For assay [11], the target named is T1, 3-phosphoinositide-dependent protein kinase 1 (Homo sapiens) (UniProt O15530).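 Further: values are mean inhibition of PDK1.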
T1 sequence (whole entry): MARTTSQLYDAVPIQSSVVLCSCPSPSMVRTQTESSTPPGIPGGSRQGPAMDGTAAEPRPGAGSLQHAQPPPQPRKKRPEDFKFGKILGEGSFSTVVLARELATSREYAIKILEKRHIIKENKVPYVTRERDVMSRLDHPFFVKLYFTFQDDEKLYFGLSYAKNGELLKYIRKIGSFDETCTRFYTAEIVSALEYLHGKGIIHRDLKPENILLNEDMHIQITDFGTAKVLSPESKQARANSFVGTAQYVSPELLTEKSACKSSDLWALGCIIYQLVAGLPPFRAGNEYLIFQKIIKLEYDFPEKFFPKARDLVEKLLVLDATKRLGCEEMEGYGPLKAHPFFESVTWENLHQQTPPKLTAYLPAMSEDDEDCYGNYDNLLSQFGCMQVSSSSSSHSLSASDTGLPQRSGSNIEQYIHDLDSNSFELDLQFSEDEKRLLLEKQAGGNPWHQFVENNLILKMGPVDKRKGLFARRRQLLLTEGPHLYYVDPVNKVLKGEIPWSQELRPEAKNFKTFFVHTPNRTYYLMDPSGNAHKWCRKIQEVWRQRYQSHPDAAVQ
Conditions: at 0.1 µM.

Assay [12] has as its target cAMP-dependent protein kinase catalytic subunit alpha (Homo sapiens) (UniProt P17612). To be noted: at 0.1 µM.
Assay [13] shares this target. To be noted: at 1 µM.
Assay [14] concerns the target Protein kinase C alpha type (Homo sapiens) (UniProt P17252). Conditions: at 0.1 µM.
For assay [15] the target is unchanged. Conditions: at 1 µM.
Assay [16] has as its target Protein kinase C beta type (Homo sapiens) (UniProt P05771). Conditions: at 0.1 µM.
Assay [17] has the same target. To be noted: at 1 µM.
Assay [18] has as its target Protein kinase C eta type (Homo sapiens) (UniProt P24723). To be noted: at 0.1 µM.
For assay [19] the target is unchanged. Conditions: at 1 µM.
Assay [20] deals with Protein kinase C gamma type (Homo sapiens) (UniProt P05129). To be noted: at 0.1 µM.

Chain of Protein kinase C eta type (Homo sapiens) (P24723 whole entry): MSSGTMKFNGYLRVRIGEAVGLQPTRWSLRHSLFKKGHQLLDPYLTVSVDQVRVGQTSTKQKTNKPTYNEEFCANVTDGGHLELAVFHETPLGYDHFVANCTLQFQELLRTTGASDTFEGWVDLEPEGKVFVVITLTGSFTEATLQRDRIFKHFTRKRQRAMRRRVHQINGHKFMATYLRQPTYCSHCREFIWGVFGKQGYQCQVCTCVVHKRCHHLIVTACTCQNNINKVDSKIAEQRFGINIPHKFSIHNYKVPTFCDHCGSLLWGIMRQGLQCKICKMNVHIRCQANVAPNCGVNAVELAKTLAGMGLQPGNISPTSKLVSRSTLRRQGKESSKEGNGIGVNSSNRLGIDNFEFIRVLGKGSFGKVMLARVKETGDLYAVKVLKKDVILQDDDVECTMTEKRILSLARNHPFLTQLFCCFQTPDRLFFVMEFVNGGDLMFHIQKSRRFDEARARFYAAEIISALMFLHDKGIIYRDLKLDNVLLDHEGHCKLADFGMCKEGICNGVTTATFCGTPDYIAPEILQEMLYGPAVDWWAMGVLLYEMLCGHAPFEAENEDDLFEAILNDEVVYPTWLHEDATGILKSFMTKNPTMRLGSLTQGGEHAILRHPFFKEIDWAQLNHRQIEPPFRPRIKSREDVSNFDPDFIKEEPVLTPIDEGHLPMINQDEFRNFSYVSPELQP
Chain of Serine/threonine-protein kinase MRCK beta (Homo sapiens) (Q9Y5S2 whole entry): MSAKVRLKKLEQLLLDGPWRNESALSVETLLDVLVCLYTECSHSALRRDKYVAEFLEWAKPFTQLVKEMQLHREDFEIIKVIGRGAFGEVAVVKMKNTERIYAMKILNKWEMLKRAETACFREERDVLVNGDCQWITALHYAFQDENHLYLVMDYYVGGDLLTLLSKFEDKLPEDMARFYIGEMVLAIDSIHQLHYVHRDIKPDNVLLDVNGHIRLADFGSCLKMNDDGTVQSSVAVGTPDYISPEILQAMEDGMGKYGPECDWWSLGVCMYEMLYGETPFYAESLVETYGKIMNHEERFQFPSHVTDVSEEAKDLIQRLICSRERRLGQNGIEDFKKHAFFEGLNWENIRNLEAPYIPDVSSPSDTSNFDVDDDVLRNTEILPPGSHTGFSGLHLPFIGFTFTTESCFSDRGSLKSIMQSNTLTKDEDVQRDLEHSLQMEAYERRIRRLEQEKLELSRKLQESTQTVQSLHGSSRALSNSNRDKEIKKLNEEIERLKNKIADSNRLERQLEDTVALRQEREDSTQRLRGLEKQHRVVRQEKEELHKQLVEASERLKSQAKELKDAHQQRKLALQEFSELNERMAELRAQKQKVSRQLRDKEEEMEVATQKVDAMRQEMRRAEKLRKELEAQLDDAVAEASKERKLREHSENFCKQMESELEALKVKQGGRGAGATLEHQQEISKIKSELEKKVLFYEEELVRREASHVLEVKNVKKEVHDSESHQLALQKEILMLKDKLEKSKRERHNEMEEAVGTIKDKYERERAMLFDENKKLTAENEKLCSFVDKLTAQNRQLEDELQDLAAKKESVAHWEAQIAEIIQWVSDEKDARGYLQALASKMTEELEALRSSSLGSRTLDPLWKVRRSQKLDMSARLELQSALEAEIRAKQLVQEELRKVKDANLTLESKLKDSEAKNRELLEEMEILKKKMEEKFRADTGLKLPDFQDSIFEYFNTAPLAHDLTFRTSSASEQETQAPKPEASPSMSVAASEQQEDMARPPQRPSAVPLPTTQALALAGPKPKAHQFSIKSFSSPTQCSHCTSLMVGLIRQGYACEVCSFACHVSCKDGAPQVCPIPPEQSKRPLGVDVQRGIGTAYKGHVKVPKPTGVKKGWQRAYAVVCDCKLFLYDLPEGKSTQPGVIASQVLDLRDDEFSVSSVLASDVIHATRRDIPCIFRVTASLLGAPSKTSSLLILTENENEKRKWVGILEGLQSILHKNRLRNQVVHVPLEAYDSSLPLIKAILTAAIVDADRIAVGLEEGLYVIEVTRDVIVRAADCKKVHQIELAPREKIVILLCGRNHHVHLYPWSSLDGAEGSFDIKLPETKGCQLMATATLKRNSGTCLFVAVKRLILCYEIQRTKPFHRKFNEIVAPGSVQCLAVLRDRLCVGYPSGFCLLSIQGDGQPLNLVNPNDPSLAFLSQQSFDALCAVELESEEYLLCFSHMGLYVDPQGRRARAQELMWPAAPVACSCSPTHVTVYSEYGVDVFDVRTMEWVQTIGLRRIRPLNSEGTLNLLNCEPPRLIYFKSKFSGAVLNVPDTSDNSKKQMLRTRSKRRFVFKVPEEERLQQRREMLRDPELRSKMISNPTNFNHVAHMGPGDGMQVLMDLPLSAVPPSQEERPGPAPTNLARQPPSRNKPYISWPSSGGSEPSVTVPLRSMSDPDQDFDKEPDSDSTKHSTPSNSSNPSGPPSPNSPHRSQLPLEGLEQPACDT
Chain of Protein kinase C beta type (Homo sapiens) (P05771 2-671 limits assumed): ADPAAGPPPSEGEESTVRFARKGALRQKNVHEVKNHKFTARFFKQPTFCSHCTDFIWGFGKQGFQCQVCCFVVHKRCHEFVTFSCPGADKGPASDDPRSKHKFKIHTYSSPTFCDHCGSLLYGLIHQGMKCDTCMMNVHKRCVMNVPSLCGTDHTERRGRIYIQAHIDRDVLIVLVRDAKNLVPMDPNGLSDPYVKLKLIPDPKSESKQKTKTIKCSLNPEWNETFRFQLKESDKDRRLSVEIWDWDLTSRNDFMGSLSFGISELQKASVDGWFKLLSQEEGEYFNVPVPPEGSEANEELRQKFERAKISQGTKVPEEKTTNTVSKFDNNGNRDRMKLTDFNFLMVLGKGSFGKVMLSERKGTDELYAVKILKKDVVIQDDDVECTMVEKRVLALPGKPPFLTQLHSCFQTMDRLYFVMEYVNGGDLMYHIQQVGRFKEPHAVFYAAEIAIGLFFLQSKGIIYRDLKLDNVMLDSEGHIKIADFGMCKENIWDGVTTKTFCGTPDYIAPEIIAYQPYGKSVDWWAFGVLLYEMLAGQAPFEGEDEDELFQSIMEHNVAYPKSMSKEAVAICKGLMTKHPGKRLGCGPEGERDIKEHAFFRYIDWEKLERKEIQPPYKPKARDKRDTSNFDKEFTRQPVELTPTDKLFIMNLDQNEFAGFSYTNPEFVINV

As usually defined, the inhibition is the change of the read-out against control, counted positive when it falls. `CN1CCC(n2cnc(-c3ccc(F)cc3)c2-c2ccnc(N)n2)CC1`: the inhibition was 1.47% in assay [1]; 1.4% in assay [2]; -1.13% in assay [3]; 1.3% in assay [4]; 0.55% in assay [5]; 2.23% in assay [6]. In addition, the inhibition in assay [7] was 0.42%; in [8], 3.67%; in assay [9], -0.73%; in assay [10] it was 1.36%; in assay [11], 3.73%; in assay [12], 3.06%. Moreover, the inhibition came out at 7.95% in assay [13]; 1.23% in assay [14]; 10.6% in assay [15]; 0.83% in assay [16]; 7.02% in assay [17]; 3.71% in assay [18]. The results for the inhibition in assay [19] and in assay [20] were 4.79% and 0.37%, respectively.
Regarding `COc1cc2ncn(-c3cc(OCc4ccccc4C(F)(F)F)c(C(=O)N(C)C)s3)c2cc1OC`, the inhibition was 0.01% in assay [1]; 0.75% in [2]; -1.11% in [3]; 1.24% in assay [4]; -0.57% in assay [5]; -0.4% in [6]. The inhibition is 0.13% in [7]; 0.89% in assay [8]; -0.55% in [9]; -1.48% in [10]; 1.17% in assay [11]; 0.88% in [12]. In addition, the inhibition in assay [13] was 0.93%; in assay [14] it was -0.03%; in assay [15], 0.21%; in [16], 0.35%; in assay [17], -0.32%; in assay [18] it was 1.66%. Moreover, the values for the inhibition in assay [19] and in assay [20] were 0.73% and -1.33%, respectively.
As to `CN(C)CCOc1ccc(-c2nc(-c3ccncc3)c(-c3ccc4c(c3)CC/C4=N\O)[nH]2)cc1`, the inhibition in [1] was -0.58%; in assay [2], 0.77%; in assay [3], 0.46%; in [4] it was 0.41%; in assay [5] it was 3.39%; in assay [6], 7.59%. Also, the inhibition was 2.36% in [7]; 4.48% in assay [8]; 1.37% in assay [9]; 1.71% in assay [10]; 0.77% in assay [11]; 1.46% in assay [12]. For the same compound, the inhibition in assay [13] is 4.29%; in assay [14], 0.58%; in [15], 1.61%; in assay [16], 1.27%; in assay [17] it was 11.9%; in assay [18], 1.48%. Further, the inhibition in [19] worked out at 3.32%; in assay [20], 1.85%.
On to `COC(=O)c1sc(-n2cnc3cc(OC)c(OC)cc32)cc1OCc1ccccc1C(F)(F)F`, for which the inhibition in assay [1] was -0.56%; in [2], -2.93%; in assay [3] it was -0.49%; in assay [4] it was -0.87%; in [5], 3.01%; in assay [6], 1.81%. The inhibition was determined as 0.54% in [7]; 3.06% in assay [8]; 2.41% in assay [9]; 7.02% in [10]; 1.42% in assay [11]; 1.59% in assay [12]. For the same compound, the inhibition in assay [13] is 0.74%; in assay [14] it was 0.62%; in assay [15], 1.49%; in [16], -0.94%; in assay [17], 0.17%; in assay [18] it was 2.15%. For the same compound, the results for the inhibition in [19] and in [20] were 0.99% and 3.39%, respectively.
For `COc1ccc(-c2cc3c(N)ncnc3o2)cc1`, the inhibition in assay [1] is 1.37%; in assay [2] it was -2.67%; in assay [3], 1.33%; in [4] it was -0.07%; in [5] it was -2.51%; in assay [6], -3.04%. For the same compound, the inhibition in assay [7] was -0.05%; in [8] it was -0.35%; in assay [9], -0.5%; in assay [10], -0.54%; in assay [11], -0.95%; in assay [12], -0.06%. For the same compound, the inhibition in assay [13] is 0.18%; in assay [14] it was -0.88%; in assay [15] it was 3%; in [16], -0.74%; in assay [17], -2.12%; in assay [18], -4.39%. The inhibition in assay [19] is -1.49%; in assay [20], 0.2%.
For `COC(=O)Nc1nc2ccc(Oc3ccc(NC(=O)Nc4cccc(Cl)c4)cc3)cc2[nH]1`, the inhibition is -2.43% in [1]; -0.92% in assay [2]; -0.72% in assay [3]; -1.4% in [4]; 0.39% in [5]; -1.18% in assay [6]. Also, the inhibition in assay [7] was 0.82%; in [8] it was -0.55%; in assay [9] it was 0.63%; in assay [10] it was 0.82%; in [11] it was -0.86%; in assay [12], 2.12%. Moreover, the inhibition in assay [13] was 0.79%; in assay [14], 0.15%; in assay [15], -0.86%; in assay [16], -1.37%; in [17] it was -5.17%; in [18], 0.84%. The inhibition in assay [19] is -0.24%; in assay [20], 0.84%.
